FMDV inh = antivirals against foot and mouth disease virus; FMDV antiviral cell-based qHTS; 410,000 compounds, 1.2% hits; Potency, µM (series often up to 57.9 µM), inactives show at the top dose activity change, negative = inhibition, most hits filed as inhibitors; calls by dose curve; tested in HEK293T cells; further: read-out not given here; potency means the concentration at half of the fitted maximal effect; nearly all actives have a fitted effect of over 45% in size
AmpC no deterg = blocks E. coli AmpC beta-lactamase in detergent-free assay; AmpC nitrocefin hydrolysis, absorbance 480 nm, 0.0001% Triton; Potency, µM (highest dose often 57.1 µM), inactives show top-dose activity change, negative = inhibition, usual class: inhibitors; 330,000 compounds, 0.52% hits;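 further: potency means the concentration at half of the fitted maximal effect; plate controls were no compound for no effect and no enzyme for full effect; nearly all actives have a fitted effect of over 20% in size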
Target sequence (P00811 whole entry, looked up): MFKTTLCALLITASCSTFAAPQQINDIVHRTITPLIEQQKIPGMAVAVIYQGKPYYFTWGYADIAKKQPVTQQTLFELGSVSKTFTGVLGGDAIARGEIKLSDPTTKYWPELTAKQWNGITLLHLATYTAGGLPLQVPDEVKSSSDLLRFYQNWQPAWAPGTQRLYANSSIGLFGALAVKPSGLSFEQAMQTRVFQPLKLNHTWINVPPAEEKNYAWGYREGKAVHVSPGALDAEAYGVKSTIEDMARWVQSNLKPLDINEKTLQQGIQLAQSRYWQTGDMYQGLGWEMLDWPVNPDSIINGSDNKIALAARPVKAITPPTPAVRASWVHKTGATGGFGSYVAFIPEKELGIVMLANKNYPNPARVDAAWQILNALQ
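20 mM phosphate pH 7.0 + 0.01% (detergent screen) or 0.0001% Triton X-100; 5.3 nM AmpC reagent; cpd preinc 15 min RT; nitrocefin (800 uM stock) to start; A480 q20 s × 4 min; Activity was normalised to no-enzyme and no-compound control wells.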
HCV inh = blocks hepatitis C virus; Huh7.5.1 HCVcc-Cre infection, luciferase reporter, 44 h; AID 651820; Potency, µM (doses to about 41.8 µM), for inactives: at the highest dose activity change, negative = inhibition, most hits filed as inhibitors; 340,000 compounds, 3.4% hits; further: potency means the concentration at half of the fitted maximal effect
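Cells (1,000/well) were plated 4 h before compound, then infected with HCVcc-Cre virus (~0.5 moi). After 44 h further culture, infection was read as luciferase luminescence following a 15 min substrate incubation at room temperature.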
HCMV antiviral = blocks human cytomegalovirus replication; HFF cells, HCMV-luciferase reporter, 72 h; stronger effect = lower value; AID 1259415; activity change, negative = inhibition, % at 57.5 µM; 410,000 compounds, 4.5% hits; in the data active means activity change below about -60%; inconclusive means no clear call, values can overlap the other calls; inactive means above about -39%
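Cell-based, HFFs, 1000 cells/well, 16 h 37C; cpds in DMSO + HCMV-luc, MOI 1 PFU/cell; 72 h 37C; OneGlo luminescence after 5 min RT; norm. to buffer vs Salinomycin 10uM.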
AmpC detergent = blocks E. coli AmpC beta-lactamase in detergent assay | P00811 | Potency, µM (highest dose often 114 µM), inactives show top-dose activity change, negative = inhibition, most hits filed as inhibitors | 370,000 compounds, 0.041% hits | AmpC hydrolysis of nitrocefin, absorbance 480 nm, 0.01% Triton;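 further: potency means the concentration at half of the fitted maximal effect; 0% = no-compound wells and -100% = no-enzyme wells; nearly all actives have a fitted effect of over 25% in size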
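AmpC (5.3 nM in the dispensed reagent) in 20 mM phosphate pH 7.0 with 0.01% (detergent screen) or 0.0001% Triton X-100 was preincubated with compounds for 15 min at room temperature. Nitrocefin was then added from an 800 uM solution, and hydrolysis was followed at 480 nm.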
Active calls of the source: *; ? = inconclusive; nt = no result shown. Rows were chosen to be rich in hits. Some 7.3% of all compounds tested hit in one or more screens of this group. Unless noted, the call rests on the fitted dose curve; in most records, active means well fitted curve in the direction sought with a large enough effect; inconclusive means small, poorly fitted or top-dose-only effect, or another doubt; inactive means no such curve, though single readings can be large; an effect the other way counts as inactive or inconclusive. Unless noted, on the % scale 0 is the no-effect control and ±100 the full control effect.

SMILES	FMDV inh	AmpC no deterg	HCV inh	HCMV antiviral	AmpC detergent
CCOC(=O)CC1(C)c2nc(NC(C)=O)sc2Cc2sc(NC(C)=O)nc21	21.9%	nt	nt	-97.4*	nt
Fc1ccc(CNC(=S)Nc2cccc(Cl)c2)cc1	3.5%	-25.6%	?	?	1.4%
CCOC(=O)Cn1c(S(=O)(=O)Cc2ccccc2)nc2ccccc21	-6.2%	-8.0%	0.8%	5.8	?
Cc1ccc(S(=O)(=O)N(C)C)cc1NC(=O)COC(=O)/C(=C/c1ccc(F)cc1)c1cccs1	?	-29.0%	11.2µM*	2.5	-6.5%
C[C@H](CO)N1C[C@H](C)[C@@H](CN(C)CC2CC2)Oc2c(NC(=O)Cc3ccccc3)cccc2C1=O	35.9%	82.0%	3.16µM*	?	nt
CNC(=S)n1cnc(N)n1	-12.7%	-34.5%	5.2%	-64.7*	-0.5%
CC(C(=O)OCC(=O)N1CCCCC1)N1C(=O)c2ccccc2C1=O (stereo unspecified)	2.5%	-7.9%	21.8%	32.8	nt
CCn1c(SCC(=O)Nc2ccccc2C)nc2nc3c(cc2c1=O)COC(C)(C)C3	-15.0%	0.7%	10µM*	-5.7	9.4%
NC(=O)c1c(-c2ccc(Cl)cc2Cl)csc1NC(=O)Cc1ccccc1	?	-35.1%	?	-65.1*	?
O=C(O)c1cccc(COc2ccc3c(c2)CCC3)c1	2.82µM*	-26.5%	18.4%	0.0	2.8%
Cc1[nH]c2ccccc2c1/C=N/Nc1ccc([N+](=O)[O-])cc1	17.1%	-48.7%	2µM*	-30.5	?
COC(=O)c1[nH]c2ccc(C)cc2c1NC(=O)CN1CCc2cc(OC)c(OC)cc2C1	?	135.5%	10µM*	-10.5	-2.6%
Cc1cc(C)n2nc(-c3cccc(Br)c3)cc2n1	24.2%	121.5%	?	111.4	?
C=CCN(C(=O)c1cccc(S(=O)(=O)N2CCN(C)CC2)c1)c1nc(-c2ccccc2)cs1	?	176.1%	25.1µM*	-36.0	?
O=C(C=Cc1cccs1)c1cccs1	33.3%	nt	-20.1%	?	nt
CC(=O)c1c(C)[nH]c(C(=O)CSc2ncnc3sc(-c4ccccc4)cc23)c1C	0.0%	-36.1%	?	-77.3*	-6.7%
CCOC(=O)C1(CCOC)CCN(C/C=C/c2ccccc2OC)CC1	?	nt	11.2µM*	10.4	nt
CCC1CN(CC(=O)NC(C)c2cn(C)nc2C)Cc2cc(OC)ccc2O1 (stereo unspecified)	-8.4%	nt	nt	nt	nt
COc1ccc(C(=O)NCCc2nnc3n2CCN(CC2CC=CCC2)CC3)cc1 (stereo unspecified)	-18.8%	nt	nt	nt	nt
COc1ccc(-c2nn(-c3ccccc3)cc2/C=N/O)cc1OC	-6.2%	-14.5%	?	-20.6	4.2%
[O-]/C(=C(\C(=S)Nc1ccc(SC(F)F)cc1)[n+]1ccccc1)c1cc(Cl)ccc1Cl	-10.2%	-22.0%	?	-61.3*	15.6%
CCN(CC)C(=O)C1=C(C)N(CCCOC)C(=O)C(CC(=O)NCC2CCCCC2)C1 (stereo unspecified)	-21.4%	nt	nt	15.1	nt
O=C(Cn1c(=O)n2nc(-c3cccc(F)c3)nc2c2ccccc21)N1CCN(c2ccccc2F)CC1	-24.9%	nt	nt	15.2	7.3%
COc1ccc(OC)c(N2C(=O)CC(Cc3cc(C)cc(C)c3)C2=O)c1 (stereo unspecified)	?	63.0%	3.55µM*	22.5	10.3%
CCc1cc(C(=O)OC)c(NC(=O)CC2SC(=NC)N(C)C2=O)s1 (stereo unspecified)	5.0%	6.8%	15.8µM*	10.1	-7.5%
NC(=O)NC(Cc1ccccc1)C(=O)NNC(=O)COc1ccccc1Cl (stereo unspecified)	-5.9%	-2.1%	15.4%	5.1	nt
Cc1c(C(=O)NCC2(N3CCOCC3)CCCCCC2)cnn1-c1nccc(-c2ccccc2F)n1	-23.9%	nt	nt	nt	nt
CCCC(=O)NC(c1ccco1)c1c(O)ccc2ccccc12 (stereo unspecified)	-9.1%	-27.9%	-11.2%	-83.6*	5.3%
